Screening data: PubChem, several laboratories
Sampled rows, rich in hits. Any-hit rate of the full collection: about 3.3%.
Wnt act = Wnt/beta-catenin pathway activation; activation, % at 9.35 µM; Wnt/beta-catenin reporter cell assay, activator, plate reader; hit rate 1.2% among 300,000; in the data active means activation above about 30%, passing the limit was not always enough; inconclusive means no clear call, values can overlap the other calls;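 further: 0% = neutral control wells and 100% = positive control wells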
GAA850 FXN act = frataxin GAA850 promoter activation. HEK293 lucGAA850 FXN promoter luciferase reporter, 24 h; percent of 10 µM SAHA response. activation, % at 6 µM. hit rate 0.56% among 360,000;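 active means activation above the average of all compounds screened plus 3 SD, cutoff fixed separately per campaign, cut at about 7.5% in these data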;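 further: 0% = DMSO wells and 100% = 10 µM SAHA wells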
esBAF inh = inhibitors of esBAF chromatin remodeling in mouse ES cells. Bmi1-luciferase knock-in reporter, 24 h; 100% = twice the neutral-well signal. reporter increase, % at 12.5 µM. hit rate 2% among 350,000. AID 602393; in the data active means activation above about 40%; inconclusive means no clear call, values can overlap the other calls;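 further: 0% = median of the plate's neutral control wells and 100% = double that signal; a rise in the Bmi1 reporter signal indicates esBAF inhibition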
C2C12 statin = suppressors of simvastatin-induced myotoxicity in C2C12 myotubes | ATP luminescence, 48 h; scaled: DMSO 0, geranylgeraniol control 100 | rescue of ATP level, % at 7.49 µM | hit rate 0.78% among 330,000;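 active means mean ATP rescue above about 67%, or every replicate alone reaching that limit, limit read from the data, passing the limit was not always enough; inconclusive means no clear call, values can overlap the other calls; inactive means mean under the limit and some replicate under it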;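 further: myotubes were challenged with 10 µM simvastatin during compound exposure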
MITF TRPM1 HTS = increases MITF-driven TRPM1 promoter luciferase signal | activation, % at 12.5 µM | SK-MEL-5 TRPM1-promoter luciferase, 24 h; % of positive control, neutral wells = 0 | hit rate 0.75% among 300,000;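 active means mean activation of at least 80% with every replicate also reaching 80%; inconclusive means mean reaches 80% but some replicate falls short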;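 further: 0% = neutral control wells and 100% = parthenolide positive control wells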
Starred values were filed as active, the others as inactive; ? = inconclusive; / = no result shown.

SMILES | Wnt act | GAA850 FXN act | esBAF inh | C2C12 statin | MITF TRPM1 HTS
O=C(Nc1cccc2[nH]ncc12)c1ccc(F)cc1 | -4.0 | -10.8 | 16.9 | -20.4 | 96.2*
O=C(Nc1ccccc1C(=O)NC(Cc1ccccc1)C(=O)NC1CCCCCC1)c1ccccc1 (stereo not given) | -1.4 | 6.8 | 6.1 | 118.7* | /
COc1cccc(-c2cc(C(=O)Nc3cccnc3Cl)no2)c1 | 16.4 | 2.9 | 5.2 | -39.7 | 59.2
Cc1cccc(NC(=S)Nc2ccccn2)c1 | 59.5* | 3.3 | / | / | 25.6
CO[C@H]1CN(C)C(=O)c2cc(NC(=O)c3ccc(F)cc3)ccc2OC[C@@H](C)N(Cc2cocn2)C[C@@H]1C | / | / | -2.6 | 8.3 | /
Cc1cc(C(=O)Nc2cccc3c2O[C@@H](CN(C)CC2CC2)[C@@H](C)CN([C@H](C)CO)C3=O)n(C)n1 | / | / | -3.5 | -6.4 | /
Cc1cc(/C=N\NC(=O)c2cccs2)c(C)n1-c1ccc2ncccc2c1 | 1.5 | 4.0 | 72.4* | / | 71.6
O=C(Nc1ccc2c(c1)oc1ccccc12)c1ccncc1 | ? | -0.4 | 31.6 | -10.2 | /
COC(=O)c1ccc(CSC2=NCCS2)cc1 | / | 5.0 | / | / | 84.2*
C/C(N)=C(/C#N)C(=O)CSc1nnc(Nc2c(C)cccc2C)s1 | -0.4 | -1.8 | / | / | -14.3
O=C(Nc1ccc(Cl)cc1C(F)(F)F)c1ccc(Cl)cc1 | ? | 3.2 | 48.6* | -7.0 | 61.7
O=C(CN(CCc1ccccc1)S(=O)(=O)c1ccc(Cl)cc1)N/N=C/c1ccc2c(c1)OCO2 | 34.0* | -5.3 | / | / | -4.0
CNc1ccc(-c2cccc(CO)c2)cn1 | 11.5 | 1.4 | 41.4* | -3.1 | /
CCOC(=O)/C(=C\c1ccc(OC(F)F)cc1)C1=Nn2c(nnc2-c2ccc(Cl)cc2)SC1 | / | 8.2* | / | / | -97.6
CCc1ccc(-c2cn3c(n2)SCC3)cc1 | 13.8 | 1.9 | 29.1 | 2.6 | 63.6
Cc1noc(C)c1NC(=O)N(C)C[C@H]1Oc2ncc(C#CC(C)C)cc2C(=O)N([C@@H](C)CO)C[C@@H]1C | / | / | 6.0 | 9.2 | /
Fc1cccc(/C=N/Nc2ccccn2)c1 | 16.2 | 7.2 | / | / | 97.5*
CC(=O)Nc1nc2cc3c(cc2s1)OCCO3 | ? | 6.5 | 10.9 | 5.1 | /
C[C@@H]1CN([C@H](C)CO)C(=O)c2cc(NC(=O)c3ccncc3)ccc2O[C@@H](C)CCCCO[C@H]1CN(C)S(=O)(=O)c1cccs1 | / | / | -0.4 | / | /
CN(CCOc1ccccc1)C(=O)c1ccc2c(c1)OCO2 | -2.2 | 3.6 | 43.3* | 2.9 | 68.3
Cc1nc(N)sc1-c1csc(Nc2ncccn2)n1 | 25.5 | 2.9 | / | / | -40.8
Clc1ccc(C=NN2CCCCCC2)cc1Cl | 55.6* | 3.2 | / | -10.1 | 56.5
COc1ccccc1NC(=O)C(C)OC(=O)/C=C/c1ccc2ccccc2n1 (stereo not given) | -4.1 | 2.6 | / | / | 48.0
O=C(O)CN1C(=O)/C(=C/C=C/c2ccccc2)SC1=S | 49.0* | 1.2 | / | / | 4.2
CC1CC(=O)Nc2ccccc2N1C(=O)Nc1ccc(F)cc1 (stereo not given) | 39.0* | -1.6 | / | / | /
SMILES | Wnt act | GAA850 FXN act | esBAF inh | C2C12 statin | MITF TRPM1 HTS
C[C@@H]1CCCCO[C@H](CN(C)Cc2ccc(Cl)c(Cl)c2)[C@@H](C)CN([C@H](C)CO)C(=O)c2cc(NC(=O)NC3CCCCC3)ccc2O1 | / | / | -1.1 | -75.3 | /
CC(=O)c1c(C)nn(-c2ccccc2)c1C | 4.3 | 0.9 | / | / | /
COc1ccc(NC(=O)N(C)C[C@H]2Oc3ccc(NC(=O)C4CCCCC4)cc3C(=O)N([C@H](C)CO)C[C@H]2C)cc1 | / | / | -1.9 | 10.3 | /
C[C@@H]1CN([C@H](C)CO)C(=O)c2cc(-c3ccc(F)cc3)cnc2O[C@H]1CN(C)Cc1ccc(F)cc1 | / | / | -7.0 | -8.4 | /
C[C@H](CO)N1C[C@H](C)[C@@H](CN(C)S(=O)(=O)c2cccs2)Oc2ncc(/C=C/c3ccccc3)cc2C1=O | / | / | 11.4 | 8.5 | /
Cc1ccc(C)c(NC(=O)CSc2nccn2Cc2ccco2)c1 | 7.3 | 2.4 | 55.7* | 6.4 | 31.4
O=C(N/N=C/c1ccc2c(c1)OCO2)c1ccc2c(c1)OCCO2 | 16.8 | 1.3 | / | / | 43.7
